This is an account of results in PubChem BioAssay AID1645882 (National Center for Advancing Translational Sciences (NCATS), 2021).

Several values for one entry are separate records, joined by “and”; a condition that tells them apart may be missing. Equal entries are not always repeated. Hit rate of the full screen: of about 16,000 compounds, about 120 (0.75%) were called active. Another 4% or so got no clear call; they are omitted. The call rests on the fitted dose curve; in most records, active means well fitted inhibition curve with a large enough effect; inconclusive means small, poorly fitted or top-dose-only effect; inactive means no such curve, though single readings can be large or run the other way. What follows is part of a selection rich in actives, with near analogues and random picks from the rest. Entries that show only a call come without a potency. Some structures have more than one record in an assay (separate samples or runs), and their calls can disagree. *1 amine or outer side, *2 acyl side, *3 side chain or, on linkers, in order; H or OH if unused. Where a SMILES comes first, the peptide text is derived from it. Bridges are numbered along the chain shown (N, C = ends). [ ]: non-standard residue; d: D form. The star is where a group is joined. X6 = NC1=N[C@@H](O)C[C@H]([C@H](N[*:1])C(=O)[*:2])N1; ΔAla(3-NHCONH2) = NC(=O)NC=C(N)C(=O)O; β3hOrn = NCCC[C@H](N)CC(=O)*; Dap = NC[C@H](N)C(=O)O
Potency means the concentration at half of the fitted maximal effect.

The target in this assay is Rap guanine nucleotide exchange factor 3 (Homo sapiens) (UniProt O95398). As to the kind of experiment: Validation qHTS for antagonist of cAMP-regulated guanine nucleotide exchange factor 3 (EPAC1). Further: nearly all actives have a fitted effect of over 75% in size. Particulars: EPAC1 Rap1B-BODIPY-GDP exchange, fluorescence; series mostly up to 150 µM. An outline of the steps: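 EPAC1 (100 nM) mixed with 250 nM RAP1B-BODIPY-GDP and 50 uM GDP; compounds in concentration series, 5 min at room temperature. Fluorescence (ex 480/em 540 nm) read every 5 min for 30 min; normalized to ATA control and DMSO.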
Chain of Rap guanine nucleotide exchange factor 3 (Homo sapiens) (O95398 whole entry, looked up): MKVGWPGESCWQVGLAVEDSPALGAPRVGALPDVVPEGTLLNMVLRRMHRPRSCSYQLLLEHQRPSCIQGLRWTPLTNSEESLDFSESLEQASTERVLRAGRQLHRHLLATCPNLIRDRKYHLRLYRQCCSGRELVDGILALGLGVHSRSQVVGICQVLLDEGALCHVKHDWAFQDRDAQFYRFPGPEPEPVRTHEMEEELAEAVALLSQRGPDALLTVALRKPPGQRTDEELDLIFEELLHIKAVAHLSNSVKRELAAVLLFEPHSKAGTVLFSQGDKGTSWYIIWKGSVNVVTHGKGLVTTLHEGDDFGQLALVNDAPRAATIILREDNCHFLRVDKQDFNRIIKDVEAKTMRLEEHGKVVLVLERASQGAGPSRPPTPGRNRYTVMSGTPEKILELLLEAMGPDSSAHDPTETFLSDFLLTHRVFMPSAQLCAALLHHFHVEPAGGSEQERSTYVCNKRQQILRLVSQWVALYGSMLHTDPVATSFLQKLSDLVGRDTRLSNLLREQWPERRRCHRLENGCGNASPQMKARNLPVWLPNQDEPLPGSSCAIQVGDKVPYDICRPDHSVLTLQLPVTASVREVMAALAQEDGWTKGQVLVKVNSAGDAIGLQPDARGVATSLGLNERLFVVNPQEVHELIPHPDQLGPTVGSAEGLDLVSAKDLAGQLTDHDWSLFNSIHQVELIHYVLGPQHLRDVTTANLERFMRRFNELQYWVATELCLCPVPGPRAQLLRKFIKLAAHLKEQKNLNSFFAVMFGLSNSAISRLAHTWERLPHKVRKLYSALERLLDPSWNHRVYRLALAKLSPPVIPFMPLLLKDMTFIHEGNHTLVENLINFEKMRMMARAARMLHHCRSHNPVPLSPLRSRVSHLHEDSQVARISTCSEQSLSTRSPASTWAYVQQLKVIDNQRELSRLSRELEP
(qHTS replaces the single test concentration by a dilution series.)
On to `CC(C)c1ccc2c(c1)CC[C@@H]1[C@@](C)(CN)CCC[C@]21C`, for which the Potency result was “inactive”.

Consider `O=C(O)c1c2ccccc2cc2ccccc12`, for which the Potency entry was “inactive”.

With `CCCCCCCCCCCCCCCCC(C(=O)O)C(O)(CC(=O)O)C(=O)O` (stereo not drawn), the Potency was 35.5 µM (active). Same read-out and setting: then `CCCc1nc(C(C)(C)O)c(C(=O)OCc2oc(=O)oc2C)n1Cc1ccc(-c2ccccc2-c2nn[nH]n2)cc1`, with “inactive”; and `O=C(NCC1Cc2cccc(-c3cnccn3)c2O1)c1ccc2c(c1)OCCO2` (stereo not drawn), with “inactive”. The same measure, in the same setting: the value for `Nc1cc(N)cc(N)c1` was 44.7 µM (active). Still for that read-out and setting: then `C[N+](C)(CCCCCC[N+](C)(C)C1c2ccccc2-c2ccccc21)C1c2ccccc2-c2ccccc21`, with “inactive”; and `Fc1ccc(Nc2ccnc(-c3ccc4c(c3)OCO4)n2)cc1`, with “inactive”. Take `COc1ccc2c(c1OC)C(=O)O[C@H]2C1c2c(cc3c(c2OC)OCO3)CCN1C` (stereo partly drawn): the Potency result was “inactive”. On the same count and under the same terms, the value for `CCOc1nc2cccc(C(=O)O)c2n1Cc1ccc(-c2ccccc2-c2nn[nH]n2)cc1` was “inactive”. Still for that read-out and setting: then `CCOC(=O)[C@@H](C)N(C(=O)OC(C)(C)C)S(=O)(=O)N(Cc1ccccc1)[C@@H](C(=O)OC)C(C)C`, with “inactive”; and `COC(=O)c1ccc(-c2cccc3c2OC(CNC(=O)c2ccc4c(c2)OCCO4)C3)nc1` (stereo not drawn), with “inactive”. Still for that read-out and setting: then `CC(C)(O)c1ccccc1CC[C@@H](SCC1(CC(=O)O)CC1)c1cccc(/C=C/c2ccc3ccc(Cl)cc3n2)c1`, with 79.4 µM (active). Turning to `CC(=O)N[C@@H](CSC/C=C(\C)CCC=C(C)C)C(=O)O`, the Potency entry was “inactive”. Turning to `C=C1c2cccc(O)c2C(O)=C2C(=O)[C@]3(O)C(O)=C(C(N)=O)C(=O)[C@@H](N(C)C)[C@@H]3[C@@H](O)[C@H]12`, the Potency is 31.6 µM (active). Turning to `Oc1ccc(Cl)cc1Sc1cc(Cl)ccc1O`, the Potency entry is “inactive”. `O=S(=O)(NCc1nc(N2CCCC2)c2cc(Cl)ccc2n1)c1ccccc1OC(F)(F)F`: the Potency result was “inactive”. Regarding `O=c1cc(-c2ccc(O)c(O)c2)oc2cccc(O)c12`, the Potency entry is “inactive”. On to `CCOc1cc(OCC)c(C(=O)CCC(=O)O)cc1OCC`, for which the Potency entry is “inactive”. The same measure, in the same setting: then `COc1ccc(CNc2nc(-c3ccccc3OC)nc3ccccc23)c(OC)c1`, with “inactive”; and `Cc1cc(=O)oc2c(O)c(O)ccc12`, with “inactive”; and `CCCc1c(OCCCCc2nn[nH]n2)ccc(C(C)=O)c1O`, with “inactive”. Same read-out and setting: the value for `O=c1c(O)c(-c2ccc(O)cc2)oc2cc(O)cc(O)c12` was “inactive”. Turning to `NC(C(=O)O)c1cc(O)c(Cl)c(O)c1` (stereo not drawn), the Potency is 56.2 µM (active). Turning to `CCn1nc(C)cc1C(=O)N1CCC2(CC1)c1ccccc1[C@@H](NC(=O)c1cccnc1)[C@@H]2O`, the Potency result was “inactive”. The same measure, in the same setting: the value for `Oc1ccc(C2Oc3cc(O)cc(O)c3CC2O)cc1` (stereo not drawn) was “inactive”; that for `Oc1c(Cl)cc(Cl)cc1Sc1cc(Cl)cc(Cl)c1O` was 79.4 µM (active). Same read-out and setting: then `N#C/C(=C\c1ccc(O)c(O)c1)C(N)=O`, with “inactive”; and `Cc1cc(-c2ccnc(-n3ncc(C(=O)NCCc4cccnc4)c3C)n2)c(C)s1`, with “inactive”.

With `Oc1c(Cl)cc(Cl)c(Cl)c1Cc1c(O)c(Cl)cc(Cl)c1Cl`, the Potency was 56.2 µM (active) and inactive. The same measure, in the same setting: the value for `C#CCN(Cc1nc(N2CCOCC2)c2ccc(Cl)cc2n1)Cc1ccco1` was “inactive”; that for `COC(=O)[C@@H]1[C@@H]2C[C@H]3c4[nH]c5ccccc5c4CCN3C[C@@H]2CC[C@@H]1O` was “inactive”. Still for that read-out and setting: then `COc1c(O)cc2c(=O)oc3c(OC)c(O)cc4c(=O)oc1c2c34`, with “inactive”; and `c1cncc(CNc2nc(-c3ccc4c(c3)OCO4)nc3ccccc23)c1`, with “inactive”; and `O=c1cc(-c2ccc(O)cc2)oc2cc(O[C@H]3OC(CO)C(O)C(O)C3O)cc(O)c12` (stereo partly drawn), with “inactive”. On the same count and under the same terms, the value for `S=C=Nc1ccc(N=C=S)cc1` was “inactive”. Take `CCN1CCCC1CNC(=O)c1cnn(-c2ncc3c(n2)-c2ccc(OC)cc2CC3)c1C1CC1` (stereo not drawn): the Potency result was “inactive”. Same read-out and setting: the value for `COc1ccc(C2OC3C(CO)OC(n4cnc5c(=O)[nH]c(N)nc54)C3O2)cc1` (stereo not drawn) was “inactive”; that for `Nc1ncnc2c1nc(Sc1ccc(Cl)cc1)n2[C@H]1OC2COP(=O)(O)O[C@@H]2C1O` (stereo partly drawn) was 0.316 µM (active); that for `CN(C)c1ccc(/C=C2\C(=O)Nc3ccccc32)cc1` was “inactive”. As for `CC(=O)c1ccc2oc3ccccc3c(=O)c2c1`, the Potency entry was “inactive”. Consider `Cc1c(C)c2c(c(C)c1O)CCC(C)(COc1ccc(CC3SC(=O)NC3=O)cc1)O2` (stereo not drawn), for which the Potency was 100 µM (active). Consider `O=C1C=CC2=C3c4cc(O)c(O)cc4C[C@@]3(O)COC2=C1`, for which the Potency result is “inactive”. On to `N[C@@H](Cc1ccc(O)c(I)c1)C(=O)O`, for which the Potency entry is “inactive”. The same measure, in the same setting: the value for `CSc1nc(C(=O)NCc2nc(-c3cccc(NC(=O)c4ccc(C)s4)c3)oc2C)cs1` was “inactive”; that for `Cc1ccc(C(=O)NCCc2nnc3n2CCN(Cc2cc(C)cc(C)c2)CC3)cc1` was “inactive”. Same read-out and setting: then `CCc1ccc(CCOc2ccc(CC3SC(=O)NC3=O)cc2)nc1` (stereo not drawn), with “inactive”. Same read-out and setting: then `OCC1OC(n2cnc3c(=S)nc[nH]c32)C(O)C1O` (stereo not drawn), with “inactive”. As for `COc1ccc2c3c1O[C@H]1C[C@H](O)C=C[C@@]31CCN(C)C2`, the Potency entry was “inactive”. Take `COc1ccc(C(=O)NCC2Cc3cc(C)cc(-c4cc(C(C)=O)ccc4F)c3O2)c(OC)c1OC` (stereo not drawn): the Potency result was “inactive”. Still for that read-out and setting: the value for `COc1ccc(C(=O)CC(=O)c2ccc(C(C)(C)C)cc2)cc1` was 79.4 µM (active); that for `c1ccc2c(N3CCCCCC3)nc(CN3CCCCC3c3nccs3)nc2c1` (stereo not drawn) was “inactive”. On the same count and under the same terms, the value for `Cc1cc2c(C(C)C)c(O)c(O)c(C=O)c2c(O)c1-c1c(C)cc2c(C(C)C)c(O)c(O)c(C=O)c2c1O` was 50.1 µM (active) and 39.8 µM (active) and 79.4 µM (active); that for `Cc1cccc(/C=C/c2cccs2)n1` was “inactive”.

Consider `COc1cc(OC)c(/C=C/c2ccc3ccccc3n2)c(OC)c1`, for which the Potency entry is “inactive”. In the case of `C=CC(C)(C)c1[nH]c2ccccc2c1C1=C(O)C(=O)C(c2c[nH]c3c(CC=C(C)C)cccc23)=C(O)C1=O`, the Potency was 56.2 µM (active). Still for that read-out and setting: then `COc1ccccc1CCNc1ncnc2sc(C(=O)N3CCCCC3)c(C)c12`, with “inactive”.

As for `Cc1coc2c1C(=O)C(=O)c1c-2ccc2c1CCCC2(C)C`, the Potency result is “inactive”. Take `CN1CCN(CCCN2c3ccccc3Sc3ccc(Cl)cc32)CC1`: the Potency entry was “inactive and 112 µM (active)”. On the same count and under the same terms, the value for `Cc1ncc2c(c1CNC(=O)c1ccc3c(c1)OCO3)CCN(C(=O)c1cccc(-n3cccn3)c1)C2` was “inactive”; that for `COc1ccccc1C1CN(CCNC(=O)c2cscn2)Cc2ccccc2O1` (stereo not drawn) was “inactive”; that for `O=c1c(O)c(-c2ccc(O)cc2O)oc2cc(O)cc(O)c12` was “inactive”.

As for `O=C(Nc1cc(C(=O)Nc2ccc(S(=O)(=O)O)cc2S(=O)(=O)O)cc(C(=O)Nc2ccc(S(=O)(=O)O)cc2S(=O)(=O)O)c1)Nc1cc(C(=O)Nc2ccc(S(=O)(=O)O)cc2S(=O)(=O)O)cc(C(=O)Nc2ccc(S(=O)(=O)O)cc2S(=O)(=O)O)c1`, the Potency was 15.8 µM (active). The same measure, in the same setting: then `NC(C(=O)O)c1cc(O)cc(O)c1` (stereo not drawn), with “inactive”; and `CN(C)C(=O)c1ccc(-c2ccc3ncnc(NC4CC4)c3c2)cc1`, with “inactive”. Same read-out and setting: then `O=C(Oc1cc(OC(=O)c2ccccc2)c2c(c1)OC(c1ccc(OC(=O)c3ccccc3)c(OC(=O)c3ccccc3)c1)[C@@H](OC(=O)c1ccccc1)C2)c1ccccc1` (stereo partly drawn), with “inactive”. Same read-out and setting: then `CC1(COc2ccc(C[C@H]3SC(=O)NC3=O)cc2)CCCCC1`, with 89.1 µM (active); and `O=C1C=CC2=C3c4cc(O)c(O)cc4C[C@]3(O)COC2=C1`, with “inactive”; and `COc1cccc(CN2Cc3cccc4c3[C@H](C=CC4)CC2=O)c1`, with “inactive”.

`Nc1nc2c(nc(Br)n2C2OC3COP(=O)(O)O[C@@H]3C2O)c(=O)[nH]1` (stereo partly drawn): the activity change, negative = inhibition is 0% [at 75.8 µM] (inactive). `C(=C\c1ccncc1)/c1ccccc1`: the Potency entry was “inactive”. Same read-out and setting: then `NCCC[C@H](N)CC(=O)N[C@H]1CNC(=O)[C@H]([C@H]2C[C@H](O)N=C(N)N2)NC(=O)C(=CNC(N)=O)NC(=O)[C@H](CO)NC(=O)[C@H](CO)NC1=O` (β3hOrn-[Dap]SS[ΔAla(3-NHCONH2)][X6]; lactam 1-C), with “inactive”; and `CC(C)(Sc1ccc(CCN(CCCCC2CCCCC2)C(=O)NC2CCCCC2)cc1)C(=O)O`, with 44.7 µM (active). Same read-out and setting: then `CN(Cc1cnc2ccccn12)C1CCN(c2cccc(NC(=O)c3cccnc3)c2)CC1`, with “inactive”. Same read-out and setting: the value for `CCCCCCCCCCCCCCCCSCC(COC)COP(=O)([O-])OCC[N+](C)(C)C` (stereo not drawn) was “inactive”.

With `O=c1c(-c2ccc(Cl)cc2)nc2cnc(N3CCNCC3)nc2n1CCc1ccccc1`, the Potency result was “inactive”. With `N[C@@H](Cc1ccc(O)c(O)c1)C(=O)O`, the Potency entry was “inactive”. On the same count and under the same terms, then `COC(=O)C[C@](O)(CCCC(C)(C)O)C(=O)O[C@@H]1C(OC)=CC23CCCN2CCc2cc4c(cc2[C@H]13)OCO4` (stereo partly drawn), with “inactive”. Same read-out and setting: then `CC(=O)Oc1cc(OC(C)=O)c2c(c1)OC(c1ccc(OC(C)=O)c(OC(C)=O)c1)C(OC(C)=O)C2` (stereo not drawn), with “inactive”; and `Cc1ccc(C(=O)Nc2ccc(S(=O)(=O)O)c3cc(S(=O)(=O)O)cc(S(=O)(=O)O)c23)cc1NC(=O)c1cccc(NC(=O)Nc2cccc(C(=O)Nc3cc(C(=O)Nc4ccc(S(=O)(=O)O)c5cc(S(=O)(=O)O)cc(S(=O)(=O)O)c45)ccc3C)c2)c1`, with “inactive”; and `CC(=O)Oc1c2c(c3c(c1CC=C(C)C)O[C@@]14C(=CC5CC1C(C)(C)OC4(C/C=C(\C)C(=O)O)C5=O)C3=O)OC(C)(CCC=C(C)C)C=C2` (stereo partly drawn), with 89.1 µM (active). As to `Cc1nc(N=Nc2ccc(C(=O)O)cc2)c(COP(=O)(O)O)c(C=O)c1O`, the Potency result is “inactive”.

In the case of `Oc1ccc(CCNCCCCCCNCCc2ccccc2)cc1O`, the Potency result is “inactive”. The same measure, in the same setting: the value for `O=C(/C=C\c1ccc(O)c(O)c1)O[C@@H](Cc1ccc(O)c(O)c1)C(=O)O` was “inactive”; that for `CN(C)c1ccc(/C=C/c2ccnc3ccc4ccccc4c23)cc1` was 100 µM (active). Same read-out and setting: the value for `CCC1C(=O)NCCN1Cc1ccc2c(c1)CN(Cc1cc(OC)ccc1OC)CCO2` (stereo not drawn) was “inactive”; that for `Cc1cccc(CNc2ccnc(-c3ccccc3Cl)n2)c1` was “inactive”. For the compound `O=C1CCC(=O)N1CO`, the Potency entry is “inactive”.
